# Reference: PubChem BioAssay (NCATS)
# Values without a mark were called inactive. Records with an inconclusive call do not appear. A call without a number means that no potency is given here. The source made the active and inactive calls. The call rests on the fitted dose curve; in most records, active means well fitted curve in the direction sought with a large enough effect; inconclusive means small, poorly fitted or top-dose-only effect, or another doubt; inactive means no such curve, though single readings can be large; an effect the other way counts as inactive or inconclusive.
# Key:
# [1] = Primary qHTS for inhibitors of nuclear receptor binding SET domain protein 2 (NSD2) in an RCH-ACV wild type WT cells (2C) (AID 1645877); further: nearly all actives have a fitted effect of over 70% in size; further: potency means the concentration at half of the fitted maximal effect
# [2] = biological target: Glutathione peroxidase 1 (Homo sapiens) (UniProt P07203); assay: Primary qHTS Assay for Inhibitors of Recombinant Selenoprotein Glutathione Peroxidase 1 (GPX1) (AID 1845191); further: nearly all actives have a fitted effect of over 65% in size
# How it was run: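 10 nM GPX1 + cpd, 30 min RT; start w/ 1 mM GSH, 0.5 mM cumene hydroperoxide, 0.5 mM NADPH, 100 nM GR, 0.01% BSA; buffer 50 mM Tris-HCl pH 7.5, 2 mM EDTA, 150 mM NaCl; Fl 340/450, 0 & 15 min.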
# [3] = biological target: Phospholipid hydroperoxide glutathione peroxidase GPX4 (Homo sapiens) (UniProt P36969); assay: Primary qHTS Assay for Inhibitors of Recombinant Selenoprotein Glutathione Peroxidase 4 (GPX4) (AID 1845192); further: nearly all actives have a fitted effect of over 65% in size; on activity change, negative = inhibition: series mostly up to about 50 µM
# How it was run: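 NADPH consumption, followed by fluorescence at 340/450 nm between 0 and 15 min, reports GPX4 activity via coupled glutathione reductase (100 nM). Enzyme 200 nM was pre-exposed to compound 30 min; 0.5 mM cumene hydroperoxide and 1 mM GSH served as substrates.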
# [4] = biological target: Luciferin 4-monooxygenase (Photinus pyralis) (UniProt P08659); assay: Primary firefly luciferase (FLuc) qHTS assay for identification of artifact compounds. (AID 1845220); further: nearly all actives have a fitted effect of over 60% in size; on activity change, negative = inhibition: series mostly up to about 54 µM
# How it was run: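 FLuc 10 nM; luciferin 10 uM; ATP 10 uM; Tris-acetate pH 7.6, Mg-acetate 10 mM; 15 min RT preincubation; 5 min reaction; luminescence.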
# [5] = Primary fluorescence-based thiol-reactive (MSTI) qHTS assay for identification of artifact compounds. (AID 1845221); further: nearly all actives have a fitted effect of over 65% in size; further: potency means the concentration at half of the fitted maximal effect;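 on activity change, negative = thiol reactive: series mostly up to about 54 µM; thiol-reactive compounds lower the probe fluorescence signal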
# How it was run: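 One-hour, room-temperature, dark incubation of compound with 4 uM MSTI in PBS (pH 7.4, 2% DMSO) precedes a fluorescence read at 525 nm excitation, 598 nm emission; Hill-equation fitting yields concentration-response values.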
# [6] = test system: Nanoluciferase (engineered Oplophorus gracilirostris luciferase); assay: Primary Nanoluciferase (NLuc) qHTS assay for identification of artifact compounds. (AID 1845222);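 further: NLuc secreted into diluted conditioned medium of S16 cells; series mostly up to about 54 µM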
# How it was run: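 NLuc from S16 cell medium (1:55) plus test compounds, 15 min, room temperature. Luminescence after Nano-Glo (1:100) addition, 5 min.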
# [7] = Primary redox qHTS assay for identification of artifact compounds. (AID 1845223)
# How it was run: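 Amplex Red (25 uM) and HRP (250 mU/mL) in HBSS, with compounds for 15 min, then 250 uM DTT for 30 min, room temperature, dark. Fluorescence 525/598 nm read; normalized to DMSO and 10 uM DA3003; Hill fit.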
# Chain of Glutathione peroxidase 1 (Homo sapiens) (P07203 whole entry, looked up): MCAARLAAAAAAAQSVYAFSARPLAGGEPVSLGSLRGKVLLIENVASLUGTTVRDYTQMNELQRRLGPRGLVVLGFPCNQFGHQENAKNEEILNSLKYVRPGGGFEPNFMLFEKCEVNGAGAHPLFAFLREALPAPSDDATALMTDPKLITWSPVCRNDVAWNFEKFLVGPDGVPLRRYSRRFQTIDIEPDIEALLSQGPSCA
# Chain of Phospholipid hydroperoxide glutathione peroxidase GPX4 (Homo sapiens) (P36969 whole entry, looked up): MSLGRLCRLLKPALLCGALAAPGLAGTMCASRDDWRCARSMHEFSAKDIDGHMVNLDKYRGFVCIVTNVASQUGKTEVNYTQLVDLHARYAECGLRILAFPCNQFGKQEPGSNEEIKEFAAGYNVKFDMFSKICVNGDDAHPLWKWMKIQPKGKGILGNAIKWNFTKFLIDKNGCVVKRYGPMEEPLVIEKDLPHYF
SMILES,Potency [1],Potency [2],Potency [3],Potency [4],Potency [5],Potency [6],Potency [7],"activity change, negative = cell killing [1]","activity change, negative = inhibition [4]","activity change, negative = thiol reactive [5]","activity, negative = inhibition [6]",redox activity (% of DA3003) [7]
C=C[C@H]1C(O[C@@H]2O[C@H](CO)[C@@H](O)[C@H](O)[C@H]2O)OC=C2C(=O)N3CCc4c([nH]c5ccccc45)C3CC21 (some centres undefined),inactive,inactive,inactive,inactive,inactive,inactive,inactive,–,–,–,–,–
FC(F)(F)c1ccc(Nc2nc(-c3c(C(F)(F)F)nc4ccccn34)cs2)cc1,372 nM (active),inactive,inactive,inactive,inactive,inactive,inactive,–,–,–,–,–
C=C[C@@H]1[C@H](O[C@@H]2O[C@H](CO)[C@@H](O)[C@H](O)[C@H]2O)OC=C(C(=O)O)[C@H]1CCOC(=O)/C=C/c1ccc(O)c(O)c1,inactive,inactive,inactive,inactive,1300 nM (active),inactive,inactive,–,–,–,–,–
CC1(C)CC[C@]2(CO[C@@H]3O[C@H](CO)[C@@H](O)[C@H](O)[C@H]3O)[C@@H](O)C[C@]3(C)C(=CCC4[C@@]5(C)CC[C@H](O[C@@H]6O[C@H](CO[C@@H]7O[C@H](CO[C@@H]8OC[C@@H](O)[C@H](O)[C@H]8O)[C@@H](O)[C@H](O)[C@H]7O)[C@@H](O)[C@H](O)[C@H]6O)C(C)(C)C5CC[C@]43C)[C@@H]2C1 (some centres undefined),–,inactive,inactive,–,–,–,–,-16% [at 9.23 µM],-4.11% [at 11.6 µM],75.4% [at 11.5 µM],0.495% [at 11.6 µM],13.8% [at 11.5 µM]
COc1c2c(c(CO)c3c1C(=O)OC3)OC1(C)CCC3(O)C(C)(C)OC(=O)CCC3(C)C1C2 (centres undefined),inactive,inactive,inactive,inactive,inactive,inactive,inactive,–,–,–,–,–
CNS(=O)(=O)c1ccccc1Nc1nc(Nc2ccc(N3CCN(C)CC3)cc2OC)ncc1Cl,649 nM (active),inactive,inactive,inactive,2380 nM (active),inactive,inactive,–,–,–,–,–
CC(C)C[C@H](CC(=O)NO)C(=O)N[C@@H](Cc1ccc2ccccc2c1)C(=O)N[C@@H](C)C(=O)NCCN,inactive,inactive,inactive,inactive,inactive,inactive,inactive,–,–,–,–,–
Nc1nc2c(c(=O)[nH]1)C[C@@H](CCc1ccc(C(=O)N[C@@H](CCC(=O)O)C(=O)O)cc1)CN2,9.2 nM (active),inactive,inactive,inactive,inactive,inactive,inactive,–,–,–,–,–
C[C@H]1CC[C@@H]2N(C1)C[C@@H]1[C@H]([C@@H](O)[C@H](O)[C@]3(O)[C@H]1C[C@@]14OC5(O)[C@@H](C[C@@H](O)[C@@H]31)[C@]4(C)CC[C@@H]5O)[C@]2(C)O,inactive,inactive,inactive,inactive,inactive,inactive,inactive,–,–,–,–,–
O=C(O)c1ccccc1NC(=O)N1CCC(c2ccccc2C(F)(F)F)CC1,inactive,inactive,inactive,inactive,inactive,inactive,inactive,–,–,–,–,–
C=C(C(=O)OC)C1C(O)CC2(C)C(=O)CCC(O)(CO)C2C1O (centres undefined),inactive,inactive,inactive,inactive,inactive,inactive,inactive,–,–,–,–,–
COc1ccc([C@H]2CNC(=O)C2)cc1OC1CCCC1,inactive,inactive,inactive,inactive,inactive,inactive,inactive,–,–,–,–,–
CC1=C2C3OC(=O)C(C)C3(O)CCC2(C)CCC1O (centres undefined),inactive,inactive,inactive,inactive,11900 nM (active),inactive,inactive,–,–,–,–,–
Cc1cnc(NC(=O)Nc2cc(Br)c(C)cc2OCC2CNCCO2)cn1 (centres undefined),578 nM (active),inactive,inactive,inactive,inactive,inactive,inactive,–,–,–,–,–
CC(C)C(C(=O)N(C)C(C)C(N)=O)N(C)C(=O)C1CCCN1C(=O)/C=C/C=C/C(O)C(C)O (centres undefined),inactive,inactive,inactive,inactive,inactive,inactive,inactive,–,–,–,–,–
CC1(C)CCC2(C(=O)OC3OC(CO)C(O)C(O)C3O)CCC3(C)C(=CCC4C5(C)CCC(OC6OC(C(=O)O)C(OC7OC(CO)C(O)C(O)C7O)C(OC7OC(CO)C(O)C(O)C7O)C6O)C(C)(C)C5CCC43C)C2C1 (centres undefined),–,inactive,inactive,–,–,–,–,-7.84% [at 9.23 µM],-0.248% [at 11.6 µM],123% [at 11.5 µM],1.02% [at 11.6 µM],10.6% [at 11.5 µM]
CC(CCC1(O)OC2CC3C4CCC5CC(O[C@@H]6O[C@H](CO)[C@@H](O)[C@H](O)[C@H]6O[C@@H]6O[C@@H](C)[C@H](O)[C@@H](O)[C@H]6O)C(O)CC5(C)C4CCC3(C)C2C1C)CO[C@@H]1O[C@H](CO)[C@@H](O)[C@H](O)[C@H]1O (some centres undefined),–,inactive,inactive,–,–,–,–,-13.5% [at 9.23 µM],-2.32% [at 11.6 µM],141% [at 11.5 µM],2.24% [at 11.6 µM],15.2% [at 11.5 µM]
